In PubChem BioAssay:
Calls of active or inactive are those of the source.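 Rule for the calls, unless noted: active = normalized viability below 100% at a tested concentration; inactive = the rest.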

Assays:
[1] = liver-stage malaria parasite growth inhibition, primary screen, cell-based, HepG2, luciferase luminescence, HepG2 viability (AID 624349; in the data active = parasite load remaining mostly below about 12%, no sharp cut-off; inactive = mostly above about 10%;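 note: 100% = mean of DMSO negative control wells on the same plate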); conditions: P. berghei liver stage in HepG2, luciferase luminescence, concentration not given here; parasite load remaining: stronger effect = lower value; viability: measured here: HepG2 viability without parasites
[2] = stimulators of nuclear beta-catenin in C2C12, primary screen, imaging, WNT3A-conditioned medium, mouse C2C12, NPC library (AID 1117326; in the data active = nuclear beta-catenin stimulation mostly above about 4.2%, no sharp cut-off; inactive = mostly below about 10%); conditions: stronger effect = higher value
[3] = stimulators of insulin release from INS-1E, primary screen, cell-based, 5 mM glucose, NPC library (AID 1117329;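 active = compound raises insulin release from rat beta cells at 5 mM glucose, no numeric limit stated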); conditions: rat INS-1E insulin secretion, at 10 µM, stronger effect = higher value
[4] = growth inhibition of GSK3B-pretreated HCT116 cells – cell-based, CellTiter-Glo, 0.2 to 20 µM (AID 1117336;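 active = compounds lowering colon cancer cell viability after pretreatment blocking the GSK3B kinase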); conditions: HCT116 viability after GSK3B inhibitor, at 20 µM, stronger effect = higher value
[5] = inhibition of endothelial tube formation, primary screen, imaging, VEGF stimulated, CD31 staining, tube area, NPC library (AID 1117340;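 active = compound that reduces growth-factor-driven endothelial tube area in a mixed cell culture, no cutoff stated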); conditions: VEGF-stimulated ADSC/ECFC co-culture, at 10 µM, stronger effect = higher value
[6] = glucagon-like peptide 1 release enhancers, primary assay, NCI-H716 cell line, NPC library (AID 1117341;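 active = compound raises GLP1 secretion from the human gut endocrine cells, with no numeric limit stated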); conditions: NCI-H716 cells, at 10 µM, stronger effect = higher value
[7] = HCT116 colon cancer cell growth inhibition, primary screen, CellTiter-Glo luminescence, NPC library (AID 1117342;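 active = compounds that lower survival of HCT116 colon cancer cells in the luminescence readout, no numeric limit stated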); conditions: at 20 µM (top of the series)
[8] = CellTiter-Glo luminescent readout of SW480 viability loss, NPC library primary (AID 1117343;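 active = compounds that lower viability of the colon cancer cells in the luminescence readout, with no numeric limit stated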); conditions: CellTiter-Glo luminescence; at 20 µM (top of the series) unless noted
[9] = decreased DLD-1 cellular survival, CellTiter-Glo luminescent readout, NPC compound collection, primary HTS (AID 1117346;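 active = compounds that lower survival of DLD-1 colon cancer cells in the luminescence readout, no cutoff given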); conditions: DLD-1 viability, CellTiter-Glo luminescence; at 20 µM (top of the series)
[10] = differential killing of epithelial or mesenchymal cells, primary screen, imaging, PC-3E GFP, TEM4-18 mCherry, co-culture (AID 1345086;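 active = compounds killing one labelled cell type while sparing the other, by normalised counts and ratio limits, not self-fluorescent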;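 note: cells exposed to compound for 72 h before imaging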;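 for red/green cell ratio (normalised): normalised mesenchymal count divided by normalised epithelial count so high means epithelial killing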); conditions: imaging cell counts, at 1 µM
[11] = sensitizers of A549 cells to miR-34 induction, primary screen, imaging, A549 dox-inducible miR-34, nuclei and caspase counts (AID 1347080;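 active = compounds whose cell count with miR-34 switched on is under 0.7 times the count with it off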); conditions: A549 miR-34 inducible, Hoechst nuclei count, 48 h
[12] = survival rescue of mitochondrial mutant cells in low glucose, primary screen, MELAS cybrids, Rieske KO mouse fibroblasts, CellTiter-Glo (AID 1508586;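 active = mean z-score across replicates of 1.96 or higher in either the MELAS or the Rieske mutant cell line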;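 note: z relative to plate mean and SD of compound and empty wells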)
[13] = ovarian cancer cell viability with rucaparib, profiling panel, oncology-focused library, rucaparib conditional (AID 1508598); conditions: patient-derived ovarian cancer cells, CellTiter-Glo viability, 144 h, stronger effect = lower value
[14] = molecular target: NAD(+) hydrolase SARM1 (Homo sapiens) (UniProt Q6SZW1); assay: SARM1 TIR NADase inhibitors, cell lysate, NAD-Glo luminescence (AID 1508614;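 active = compound whose remaining NAD level is above about 45 nM, limit read from the data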;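 note: higher remaining NAD means stronger inhibition of SARM1 NADase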); conditions: SAM-TIR HEK293T lysate NADase, at 1 µM, stronger effect = higher value
Sequence of NAD(+) hydrolase SARM1 (Homo sapiens) (Q6SZW1 whole entry, looked up): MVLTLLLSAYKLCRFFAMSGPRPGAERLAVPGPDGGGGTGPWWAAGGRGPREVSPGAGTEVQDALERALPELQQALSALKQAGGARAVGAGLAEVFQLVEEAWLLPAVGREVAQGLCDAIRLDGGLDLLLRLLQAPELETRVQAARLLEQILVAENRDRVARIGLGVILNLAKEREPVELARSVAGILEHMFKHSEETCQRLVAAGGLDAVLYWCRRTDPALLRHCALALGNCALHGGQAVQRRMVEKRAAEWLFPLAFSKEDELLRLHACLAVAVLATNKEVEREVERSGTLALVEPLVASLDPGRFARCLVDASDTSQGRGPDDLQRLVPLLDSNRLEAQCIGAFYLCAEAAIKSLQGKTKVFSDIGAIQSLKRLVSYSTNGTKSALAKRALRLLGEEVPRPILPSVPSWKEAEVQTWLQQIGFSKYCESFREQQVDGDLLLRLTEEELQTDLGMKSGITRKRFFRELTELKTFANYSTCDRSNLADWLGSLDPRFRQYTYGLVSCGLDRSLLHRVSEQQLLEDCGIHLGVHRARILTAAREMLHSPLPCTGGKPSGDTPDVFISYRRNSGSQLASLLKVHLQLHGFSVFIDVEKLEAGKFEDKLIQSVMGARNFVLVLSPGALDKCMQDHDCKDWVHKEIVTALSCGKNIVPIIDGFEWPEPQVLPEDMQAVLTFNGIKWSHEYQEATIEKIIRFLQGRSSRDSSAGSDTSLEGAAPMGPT

COc1c(C)c2c(c(O)c1C/C=C(\C)CCC(=O)OCCN1CCOCC1)C(=O)OC2
parasite load remaining [1]: 10.4% (inactive) | viability [1]: 140% | nuclear beta-catenin stimulation ([2]; at 10 µM): 19.6% (inactive) | nuclear beta-catenin stimulation ([2]; stimulation, at 2 µM): 28.6% | insulin secretion stimulation [3]: 1.7% (inactive) | viability decrease [4]: 98.3% (active) | tube area decrease [5]: 79.8% (active) | GLP1 secretion stimulation [6]: 0.3% (inactive) | inhibition of viability [7]: 83.9% (active) | viability decrease (inhibition) [8]: 71.8% (active) | viability decrease (inhibition) [9]: 53.3% (active) | red/green cell ratio (normalised) ([10]; actives lie on both sides, counts scaled to control wells, 1 = unselective): 0.71 (inactive) | normalised cell number ([10]; measured here: epithelial PC-3E GFP cell survival): 1.24 | normalised cell number ([10]; measured here: mesenchymal TEM4-18 mCherry cell survival): 0.88 | fold change ([11]; stronger effect = lower value, cell number ratio, induced over uninduced): 0.954 (inactive) | fold change ([11]; measured here: relative caspase fold change +Dox/-Dox): 1.15 | cell count ([11]; measured here: total cells with miR-34 induction, stronger effect = lower value): 3090 | cell count ([11]; measured here: total cells without miR-34 induction): 3240 | z-score ([12]; MELAS cybrid survival, CellTiter-Glo 48 h, stronger effect = higher value): -0.954 (inactive) | z-score ([12]; Rieske KO mouse fibroblast survival, CellTiter-Glo 72 h): 1.62 | viability ([13]; at 0.000305 µM, OCI-C5x cells, with rucaparib 10 µM, 100% = cells with rucaparib alone): 104% (inactive) | viability ([13]; at 0.000305 µM, OCI-C5x cells, without rucaparib): 112% (inactive) | viability ([13]; at 0.000305 µM, OCI-P5x cells, with rucaparib 20 µM, 100% = cells with rucaparib alone): 90.9% (active) | viability ([13]; at 0.000305 µM, OCI-P5x cells, without rucaparib): 100% (inactive) | viability ([13]; at 0.00122 µM, OCI-C5x cells, with rucaparib 10 µM, 100% = cells with rucaparib alone): 119% (inactive) | viability ([13]; at 0.00122 µM, OCI-C5x cells, without rucaparib): 108% (inactive) | viability ([13]; at 0.00122 µM, OCI-P5x cells, with rucaparib 20 µM, 100% = cells with rucaparib alone): 95.2% (active) | viability ([13]; at 0.00122 µM, OCI-P5x cells, without rucaparib): 104% (inactive) | viability ([13]; at 0.00488 µM, OCI-C5x cells, with rucaparib 10 µM, 100% = cells with rucaparib alone): 122% (inactive) | viability ([13]; at 0.00488 µM, OCI-C5x cells, without rucaparib): 110% (inactive) | viability ([13]; at 0.00488 µM, OCI-P5x cells, with rucaparib 20 µM, 100% = cells with rucaparib alone): 101% (inactive) | viability ([13]; at 0.00488 µM, OCI-P5x cells, without rucaparib): 108% (inactive) | viability ([13]; at 0.0195 µM, OCI-C5x cells, with rucaparib 10 µM, 100% = cells with rucaparib alone): 115% (inactive) | viability ([13]; at 0.0195 µM, OCI-C5x cells, without rucaparib): 113% (inactive) | viability ([13]; at 0.0195 µM, OCI-P5x cells, with rucaparib 20 µM, 100% = cells with rucaparib alone): 108% (inactive) | viability ([13]; at 0.0195 µM, OCI-P5x cells, without rucaparib): 109% (inactive) | viability ([13]; at 0.0781 µM, OCI-C5x cells, with rucaparib 10 µM, 100% = cells with rucaparib alone): 146% (inactive) | viability ([13]; at 0.0781 µM, OCI-C5x cells, without rucaparib): 149% (inactive) | viability ([13]; at 0.0781 µM, OCI-P5x cells, with rucaparib 20 µM, 100% = cells with rucaparib alone): 107% (inactive) | viability ([13]; at 0.0781 µM, OCI-P5x cells, without rucaparib): 87.7% (active) | viability ([13]; at 0.313 µM, OCI-C5x cells, with rucaparib 10 µM, 100% = cells with rucaparib alone): 172% (inactive) | viability ([13]; at 0.313 µM, OCI-C5x cells, without rucaparib): 147% (inactive) | viability ([13]; at 0.313 µM, OCI-P5x cells, with rucaparib 20 µM, 100% = cells with rucaparib alone): 89.1% (active) | viability ([13]; at 0.313 µM, OCI-P5x cells, without rucaparib): 63.2% (active) | viability ([13]; at 1.25 µM, OCI-C5x cells, with rucaparib 10 µM, 100% = cells with rucaparib alone): 157% (inactive) | viability ([13]; at 1.25 µM, OCI-C5x cells, without rucaparib): 110% (inactive) | viability ([13]; at 1.25 µM, OCI-P5x cells, with rucaparib 20 µM, 100% = cells with rucaparib alone): 74.3% (active) | viability ([13]; at 1.25 µM, OCI-P5x cells, without rucaparib): 42.1% (active) | viability ([13]; at 5 µM, OCI-C5x cells, with rucaparib 10 µM, 100% = cells with rucaparib alone): 69% (active) | viability ([13]; at 5 µM, OCI-C5x cells, without rucaparib): 52.7% (active) | viability ([13]; at 5 µM, OCI-P5x cells, with rucaparib 20 µM, 100% = cells with rucaparib alone): 52.6% (active) | viability ([13]; at 5 µM, OCI-P5x cells, without rucaparib): 30.9% (active) | remaining NAD [14]: 10 nM (inactive)
